Only some compounds are listed: those with a hit (about 0.9% of all), similar ones and a draw of the others.
A488 autofl: A488 region autofluorescence; compound autofluorescence, A488 spectral region, dye equivalency; Compound Type: qHTS ECL - MLSMR; max dye equivalency, M; hit rate 0.1% among 59,000; AID 591
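Spectroscopic profiling in the A488 region: compounds in pH 8.0 Tris (100 mM), 15 min RT, CCD imaging with 480 nm excitation and 540 nm emission; responses normalized against A488 dye standards.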
A647 fluor: A647 region autofluorescence | 59,000 tested, under 10 active | Compound fluorescence, A647 channel (570/671 nm), Tris buffer | AID 592 | max dye-equivalent concentration, M;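 note: values scaled relative to a standard on each plate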
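Tris 100 mM pH 8.0; cpd + A647 stds pin-transferred; 15 min RT; CCD imager, ex 570/em 671. Output = A647-equivalent conc. per cpd conc.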
Resorufin autofl: resorufin region autofluorescence; AID 588; Compound fluorescence, resorufin region 547/598 nm, buffer; stronger effect = higher value; max dye-equivalent concentration, M; hit rate 0.04% among 59,000
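Compounds in 100 mM Tris buffer, pH 8.0, incubated 15 min at room temperature, then read with 547 nm excitation and 598 nm emission filters. Fluorescence was converted to dye-equivalent concentration using an on-plate six-point resorufin standard curve.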
Rhodamine autofl: compound fluoresces in the rhodamine spectral region; max dye-equivalent concentration, M; hit rate 0.05% among 59,000; Rhodamine-region fluorescence, 547/598 nm, Tris buffer; stronger effect = higher value; in the data active = max dye-equivalent concentration above about 11 nM; inconclusive = between about 1.1 nM and that limit
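Compound fluorescence in 100 mM Tris, pH 8.0, read after 15 min at room temperature with 547 nm excitation and 598 nm emission. Output is dye-equivalent concentration from an on-plate rhodamine standard series.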
Fluorescein fluor: compound fluoresces in the fluorescein spectral region; AID 593; Compound autofluorescence, 480/540 nm, fluorescein-equivalent; stronger effect = higher value; max fluorescein-equivalent concentration, M; hit rate 0.91% among 59,000; in the data active = max fluorescein-equivalent concentration above about 10 nM; inconclusive = between about 1.1 nM and that limit
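In this qHTS profile, compound fluorescence was measured with a 480 nm/540 nm filter pair following a 15-min room-temperature incubation in 100 mM Tris (pH 8.0). A six-point fluorescein series on each plate served for normalization.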
TexasRed autofl: compounds fluorescent in Texas Red spectral region | Compound fluorescence, Texas Red channel, 547/618 nm; stronger effect = higher value | max dye-equivalent concentration, M | hit rate 0.06% among 59,000; in the data active = max dye-equivalent concentration above about 10 nM; inconclusive = between about 1.1 nM and that limit
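qHTS profiling of intrinsic compound fluorescence; 100 mM Tris pH 8.0; 15 min RT; ex 547 / em 618 nm; response expressed as Texas Red dye-equivalent concentration from six-point plate standard.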
Starred values were filed as active, the others as inactive; i = inactive; ? = inconclusive. Unless noted, the rule behind the calls is not given here.

SMILES	A488 autofl	A647 fluor	Resorufin autofl	Rhodamine autofl	Fluorescein fluor	TexasRed autofl
CC(=O)O[C@H]1C(=O)[C@]2(C)[C@H]([C@H](OC(=O)c3ccccc3)[C@@]3(O)C[C@H](OC(=O)[C@@H](O)[C@@H](NC(=O)c4ccccc4)c4ccccc4)C(C)=C1C3(C)C)[C@]1(OC(C)=O)CO[C@@H]1C[C@@H]2O	i	1.6e-08	i	i	i	i
O=C(O)C[C@@H](C(=O)O)c1ccccc1[N+](=O)[O-]	i	1e-09	i	i	i	i
CCN1C(=O)/C(=C2/SC(C)=C(C)N2CC)SC1=S	?	1e-09	i	i	7.1e-08M*	i
O=[N+]([O-])c1ccc(C2=Nn3c(nnc3-c3ccc(Cl)cc3)SC2)o1	i	1e-09	i	i	?	?
O=C1CCCc2c1cc(C(=O)Nc1ccc(Cl)cn1)c(=O)n2-c1ccccc1	i	9.4e-09	i	i	i	i
Cc1noc(C)c1-c1nccc(N(C)C)n1	i	1e-09	i	i	i	i
CN(CCc1ccccn1)c1ccc2c(c1)C(=O)c1ccccc1-2	i	2.3e-08	i	i	i	i
Cc1cc(C)c(/C=C2/C(=O)Nc3ccccc32)[nH]1	i	6.6e-08	i	?	2.3e-08M*	i
CN1C(=O)c2cccc(N(C)C)c2C1=O	i	2.6e-08	i	i	?	i
CC(=O)S[C@H]1CC2=CC(=O)CC[C@@]2(C)[C@H]2CC[C@@]3(C)[C@H](CC[C@]34CCC(=O)O4)[C@@H]12	?	4.4e-08	?	?	4.9e-08M*	1e-08M*
O=C(Nc1ccc2c(c1)OCO2)C1CCCN(c2nc3ccccc3s2)C1 (centres undefined)	i	4.6e-08	?	1.2e-08M*	?	2.6e-08M*
Cc1cc(Cc2cc(C)cc(C(C)(C)C)c2O)c(O)c(Cc2cc(C)cc(C(C)(C)C)c2O)c1	i	1e-09	i	i	i	i
Cn1c(CN2CCC(C(N)=O)CC2)c(C#N)c2ccccc21	i	6.4e-08	i	i	?	?
COc1ccc(OC)c(/C=c2\sc3nc(-c4cccs4)nn3c2=O)c1	?	2.4e-09	i	i	1.8e-07M*	i
Cc1ccc(C)c(NC(=O)NCc2ccc(Cl)cc2)c1	i	2e-08	i	i	i	i
CN(C)CCCNC(=O)c1ccc(-c2ccccc2)cc1	i	3.9e-08	i	i	?	i
COc1ccc(CNC(=O)c2cc3c(=O)n4ccccc4nc3n(Cc3cccnc3)c2=N)cc1	?	4.1e-08	i	i	1.1e-07M*	i
CCOC(=O)C(C(=O)OCC)c1cc(Br)c2noc3c2c1C(=O)c1ccccc1-3	1.2e-08M*	5.6e-09	i	i	2.6e-07M*	i
CN1C(=O)c2cccc(NCCCN3C(=O)c4ccccc4C3=O)c2C1=O	?	1e-09	i	i	6.7e-08M*	i
CCOC(=O)C1CCCN(c2nc3ccccc3nc2C(C#N)C(=O)OCC)C1 (centres undefined)	i	3e-09	i	i	1.1e-08M*	i
Cc1cccc(C)c1NC(=O)CN1CCN(CCCC(c2ccc(F)cc2)c2ccc(F)cc2)CC1	i	4.4e-09	i	i	1e-08M*	i
N=c1c(S(=O)(=O)c2ccccc2)cc2c(=O)n3ccccc3nc2n1Cc1ccco1	i	3.5e-09	i	i	?	i
CCCCCCNC(=O)C(C#N)c1nc2ccccc2nc1N1CCCC1 (centres undefined)	4.1e-08M*	1e-09	i	i	8e-07M*	i
COc1cccc(Nc2ncc3nc(-c4ccccc4)c(=O)n(C[C@H]4CCCO4)c3n2)c1	i	2.4e-09	i	i	1.1e-08M*	i
O=c1c(-c2ccc(F)cc2)nc2cnc(N3CCNCC3)nc2n1C1CC1	i	4.6e-09	i	i	i	i
N#CCCn1c(=O)c(-c2cccs2)nc2cnc(N3CCOCC3)nc21	i	3.3e-08	i	i	1.3e-08M*	i
CC(=O)c1c(C)[nH]c(C(=O)CSc2nc3ccccc3c(=O)n2CCCN2CCOCC2)c1C	i	7.8e-09	i	i	?	?
